These results are taken from PubChem BioAssay (NCATS).

Structures are written as SMILES. Unmarked numbers belong to inactive results. Inconclusive results are not listed. Calls of active or inactive are those of the source. Unless noted, calls come from the whole dose curve; as a rule, active = well fitted curve in either direction with a large enough effect (not every such curve was filed as active); inconclusive = small, poorly fitted or top-dose-only effect, or another doubt; inactive = flat fitted curve, though single readings scatter. Where only a bound is given, the exact number is not on record here.

Test [1] deals with Lysosomal acid glucosylceramidase (Homo sapiens) (UniProt P04062). The experiment in a line: Glucocerebrosidase-p2 (AID 348; in the data active = potency below about 10 µM; note: potency is the fitted concentration of half-maximal effect). The conditions noted are these: purified GBA, blue fluorogenic substrate, 40 min. The procedure, abridged: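 Compounds titrated from 0.6 nM upwards against 0.2 nM enzyme in pH 5.9 citric acid/KH2PO4, taurocholate, tween-20; blue fluorogenic substrate 80 uM, 40 min room temperature, stopped and read Ex 365/Em 440 for AC50.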

Test [2] in a line: AP1 Signaling Pathway (AID 357).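 Note: ME-180 reporter cells stimulated with EGF at its EC50 level; % is set by controls: 0 for no effect and ±100 for the full control effect.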 The conditions noted are these: ME-180 AP-1-bla reporter, EGF-induced, beta-lactamase ratio, 5 h; at 7.69 µM (top of the series) unless noted. The procedure, abridged: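 AP-1-bla ME-180 cells, Opti-MEM + 0.5% dialyzed FBS, plated overnight 37 °C. Cpd titration + EC50 EGF, 5 h 37 °C. CCF4 2.5 h RT; ex 405, em 460/530 ratio → %activity, AC50.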
In test [3] the target is Cytochrome P450 1A2 (Homo sapiens) (UniProt P05177). As to the kind of experiment: p450-cyp1a2 (AID 410; calls by dose curve; note: potency is the fitted concentration of half-maximal effect;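 for activity change, negative = inhibition: -100% = full effect of reference inhibitor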). The following applies: recombinant CYP1A2, luciferin-ME demethylation, luminescence; series mostly up to 11.4 µM. An outline of the steps:
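Luminescent readout of luciferin formed from Luciferin-ME by human CYP1A2; data normalized against complete inhibition by 57 uM furafylline. Enzyme 20nM, substrate 100uM at Km, 100mM KPO4 buffer, 60 min reaction at room temperature.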

The nature of test [4]: NFAT Signaling Pathway (AID 444).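 Note: carbachol stimulus at about its EC50 of 1 µM final; % is set by controls: 0 for no effect and ±100 for the full control effect.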 The following applies: Jurkat NFAT-bla M1, carbachol, beta-lactamase ratio, 5 h; at 7.69 µM (top of the series) unless noted. The procedure, abridged:
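Jurkat cells with NFAT-driven β-lactamase reporter and co-expressed M1 receptor, stimulated with carbachol (final 1 uM, ~EC50), compound titration, 5 h at 37 °C. CCF4 loaded 1 h at RT; 460/530 nm ratio gave %activity and AC50.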

The nature of test [5]: Stat Signaling Pathway (AID 446).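 Note: ME-180 cervical cancer cells given 40 pM IL-6 alongside compound; SIE-controlled beta-lactamase reporter measured as 460/530 nm FRET emission ratio; % is set by controls: 0 for no effect and ±100 for the full control effect.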 The conditions noted are these: ME-180 SIE beta-lactamase reporter, IL-6 stimulated, 5 h; at 7.69 µM (top of the series) unless noted. An outline of the steps:
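Screening format detects activators and inhibitors alike: ME-180 SIE-bla cells stimulated at 40 pM IL-6 for 5 hrs with compound, then dual-emission beta-lactamase read at 405 nm excitation.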

Test [6] has as its target Glucocorticoid receptor (Homo sapiens) (UniProt P04150). The experiment in a line: GR-GFP Redistribution (AID 450;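 active = compounds whose dose series gives a full or clear partial fitted curve of increased nuclear translocation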; note: potency is the fitted concentration of half-maximal effect). The conditions noted are these: U2OS GR-GFP nuclear translocation, laser cytometry, 2 h.
For test [7] the target is unchanged. As to the kind of experiment: GR-EFC Redistribution (AID 451; calls by dose curve; note: potency is the fitted concentration of half-maximal effect). The conditions noted are these: CHO-K1 GR-EFC translocation, beta-gal luminescence, 2 h. An outline of the steps:
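CHO-K1 cells expressing nuclear EA and GR-ED fragments of b-gal; compounds titrated up to 46 uM final, 2 h at 37 C. GR nuclear translocation read as complemented b-gal luminescence after 1 h RT detection.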

Test [8] has as its target Mitogen-activated protein kinase 10 (Mus musculus) (UniProt Q61831). The experiment in a line: JNK3 AlphaScreen Assay (AID 530).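 Note: kinase came from lysate of stimulated human HepG2 cells; signal reports phosphorylation of biotinylated GST-cJun 1-79 at Ser73 with 10 µM ATP; % is set by controls: 0 for no effect and ±100 for the full control effect.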 The conditions noted are these: JNK3 lysate, c-Jun phosphorylation; series mostly up to 11.4 µM. The procedure, abridged:
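Pre-activated (IL-1β/TNFα) JNK3 in HepG2 lysates phosphorylates biotin-GST-cJun(1-79), 10 uM ATP; anti-phospho-cJun(Ser73) AlphaScreen read at room temperature, pH 7.6 Tris buffer. Compounds pre-incubated 15 min as titrations.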
(In general: In Alpha technology, singlet oxygen from a donor bead excites a nearby acceptor bead.)

For test [9], the target named is 3',5'-cyclic-AMP phosphodiesterase 4B (Homo sapiens) (UniProt Q07343). As to the kind of experiment: qHTS Assay for Inhibitors of PDE-IV (AID 607; active = well fitted activation curve with a large enough effect in the main read-out, with a control signal flat, not every such curve was filed as active; note: % of control where 0% means no effect). The conditions noted are these: HEK293 ACTOne CNG channel cells, membrane potential fluorescence; series mostly up to 22.9 µM. An outline of the steps:
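The readout is membrane depolarisation from a cAMP-sensing CNG channel, detected with a potential dye at ex 535/em 590. Cells were HEK293-derived (endogenous PDE-IV) at 1000 cells/well, titrated up to 22.9 uM final.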
Background: In qHTS, concentration-response curves come from the screen itself.

3',5'-cyclic-AMP phosphodiesterase 4B (Homo sapiens), sequence (Q07343 whole entry, looked up): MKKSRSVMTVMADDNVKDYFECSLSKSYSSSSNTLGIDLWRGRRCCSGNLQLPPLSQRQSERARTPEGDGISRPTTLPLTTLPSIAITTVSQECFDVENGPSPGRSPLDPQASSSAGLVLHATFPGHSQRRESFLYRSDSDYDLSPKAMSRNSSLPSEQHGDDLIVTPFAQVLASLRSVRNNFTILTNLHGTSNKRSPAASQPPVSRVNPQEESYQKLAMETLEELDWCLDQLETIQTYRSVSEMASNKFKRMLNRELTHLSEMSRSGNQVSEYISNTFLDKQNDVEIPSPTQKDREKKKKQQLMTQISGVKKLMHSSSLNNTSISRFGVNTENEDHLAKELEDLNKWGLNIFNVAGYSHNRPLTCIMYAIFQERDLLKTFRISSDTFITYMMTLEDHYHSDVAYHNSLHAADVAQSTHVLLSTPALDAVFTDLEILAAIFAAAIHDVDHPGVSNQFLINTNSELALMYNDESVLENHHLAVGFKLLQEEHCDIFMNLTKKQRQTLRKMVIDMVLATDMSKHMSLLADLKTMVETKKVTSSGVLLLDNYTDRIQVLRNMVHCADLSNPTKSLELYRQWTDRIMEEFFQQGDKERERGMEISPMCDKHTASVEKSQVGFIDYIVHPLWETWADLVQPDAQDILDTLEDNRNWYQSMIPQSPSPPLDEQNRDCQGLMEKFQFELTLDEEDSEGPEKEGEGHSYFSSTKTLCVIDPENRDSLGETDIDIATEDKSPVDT
Cytochrome P450 1A2 (Homo sapiens), sequence (P05177 whole entry, looked up): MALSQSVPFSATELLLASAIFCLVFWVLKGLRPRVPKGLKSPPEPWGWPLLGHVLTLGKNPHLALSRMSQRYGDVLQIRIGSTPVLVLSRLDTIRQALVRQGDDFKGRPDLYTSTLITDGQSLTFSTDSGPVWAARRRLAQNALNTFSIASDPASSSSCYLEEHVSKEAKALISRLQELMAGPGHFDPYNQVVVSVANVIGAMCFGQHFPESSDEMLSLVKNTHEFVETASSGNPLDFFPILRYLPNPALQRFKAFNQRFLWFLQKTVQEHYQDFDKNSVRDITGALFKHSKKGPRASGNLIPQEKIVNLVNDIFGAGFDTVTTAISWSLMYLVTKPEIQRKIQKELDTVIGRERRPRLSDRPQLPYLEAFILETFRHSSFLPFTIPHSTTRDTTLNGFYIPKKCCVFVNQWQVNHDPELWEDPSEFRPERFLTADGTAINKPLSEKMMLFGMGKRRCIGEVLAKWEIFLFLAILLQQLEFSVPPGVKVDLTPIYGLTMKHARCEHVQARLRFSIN
Lysosomal acid glucosylceramidase (Homo sapiens), sequence (P04062 whole entry, looked up): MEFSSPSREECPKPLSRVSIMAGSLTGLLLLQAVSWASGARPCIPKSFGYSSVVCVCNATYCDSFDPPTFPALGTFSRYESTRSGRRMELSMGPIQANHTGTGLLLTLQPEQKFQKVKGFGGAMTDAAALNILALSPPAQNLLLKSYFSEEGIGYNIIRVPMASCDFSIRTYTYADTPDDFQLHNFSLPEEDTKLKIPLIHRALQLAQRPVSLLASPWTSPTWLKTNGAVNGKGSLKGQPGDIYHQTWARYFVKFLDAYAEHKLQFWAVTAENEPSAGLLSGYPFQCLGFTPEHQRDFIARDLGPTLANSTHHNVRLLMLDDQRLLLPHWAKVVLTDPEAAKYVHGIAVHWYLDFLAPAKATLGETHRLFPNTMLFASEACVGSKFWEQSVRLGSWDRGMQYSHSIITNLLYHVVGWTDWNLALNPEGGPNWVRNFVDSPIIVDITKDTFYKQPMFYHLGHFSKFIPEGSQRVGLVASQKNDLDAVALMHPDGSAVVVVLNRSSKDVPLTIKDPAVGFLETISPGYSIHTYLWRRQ
Glucocorticoid receptor (Homo sapiens), sequence (P04150 whole entry, looked up): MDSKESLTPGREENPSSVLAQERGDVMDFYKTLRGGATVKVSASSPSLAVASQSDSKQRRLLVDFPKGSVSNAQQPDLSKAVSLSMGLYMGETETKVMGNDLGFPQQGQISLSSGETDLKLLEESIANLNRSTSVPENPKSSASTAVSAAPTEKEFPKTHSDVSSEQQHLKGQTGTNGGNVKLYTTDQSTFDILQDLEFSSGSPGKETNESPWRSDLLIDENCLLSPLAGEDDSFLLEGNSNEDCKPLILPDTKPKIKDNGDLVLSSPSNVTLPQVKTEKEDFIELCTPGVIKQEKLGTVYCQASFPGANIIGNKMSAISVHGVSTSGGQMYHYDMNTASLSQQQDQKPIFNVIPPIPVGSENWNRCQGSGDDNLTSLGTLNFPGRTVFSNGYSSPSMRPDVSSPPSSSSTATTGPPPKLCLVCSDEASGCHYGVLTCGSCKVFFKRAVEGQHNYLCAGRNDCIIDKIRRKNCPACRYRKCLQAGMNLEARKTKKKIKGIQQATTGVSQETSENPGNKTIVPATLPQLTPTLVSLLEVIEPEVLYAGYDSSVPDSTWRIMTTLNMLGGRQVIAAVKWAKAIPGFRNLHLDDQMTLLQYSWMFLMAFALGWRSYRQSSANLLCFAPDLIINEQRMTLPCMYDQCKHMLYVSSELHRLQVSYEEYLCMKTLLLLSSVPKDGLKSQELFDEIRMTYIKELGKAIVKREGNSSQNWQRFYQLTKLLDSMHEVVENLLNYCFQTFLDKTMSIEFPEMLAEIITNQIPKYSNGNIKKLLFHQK

On to `Cc1ccc(S(=O)(=O)N=Nc2c(O)[nH]c3cc(O)c(C(=O)O)cc23)cc1`, for which the Potency is above 11.4 µM in test [1], above 46 µM in test [6] and above 9.22 µM in test [7]. Moreover, the activity change, negative = inhibition in test [2] was -1.74%; in test [3], -15.8% [at 2.29 µM]; in [4], 7.79%. Moreover, in test [5], the activity, negative = inhibition was 0.979%. For the same compound, the Potency entry in test [8] and in [9] was “inactive” in each case.
As to `O=C(O)/C(=C\c1ccc(O)cc1)c1cccc2ccccc12`, the Potency in test [1] was above 11.4 µM; in test [6], above 46 µM; in test [7], above 9.22 µM. Also, the values for the activity change, negative = inhibition in test [2] and in test [4] were 1.02% and 2.46%, respectively. The Potency entry in test [3], in test [8] and in test [9] was “inactive” each time. Also, in test [5], the activity, negative = inhibition was -8.2%.
In the case of `O=C1CCC(c2ccccc2)(c2ccccc2)CC1`, the Potency is above 11.4 µM in test [1], above 46 µM in test [6] and above 9.22 µM in [7]. Moreover, the activity change, negative = inhibition in test [2] is 5.18%; in test [4], -2.6%. In addition, the Potency entry in [3], in [8] and in test [9] was “inactive” each time. In test [5], the activity, negative = inhibition was 1.75%.
For the compound `CCOc1ccccc1Nc1ccc(N)cc1S(=O)(=O)O`, the values for the Potency in test [1], in [6] and in [7] were above 11.4 µM, above 46 µM and above 9.22 µM, respectively. Moreover, the results for the activity change, negative = inhibition in [2], in test [3] and in test [4] were 6.02%, -12.6% [at 2.29 µM] and -5.87%, respectively. The activity, negative = inhibition in [5] is -1.52%. The Potency entry in [8] and in test [9] was “inactive” in each case.
`O=C(O)c1cc2c(cc1S(=O)(=O)O)[C@H]1[C@@H]([C@H]3[C@H]2[C@@]2(Cl)C(Cl)=C(Cl)[C@]3(Cl)C2(Cl)Cl)[C@]2(Cl)C(Cl)=C(Cl)[C@@]1(Cl)C2(Cl)Cl`: the Potency was above 11.4 µM in [1], above 46 µM in test [6] and above 9.22 µM in test [7]. Besides, the activity change, negative = inhibition in [2] is 5.22%; in test [4], 0.12%. Also, the Potency result in [3], in test [8] and in [9] was “inactive” throughout. Further, the activity, negative = inhibition in test [5] was -4.58%.
For `C#CCSc1n[nH]c(-c2ccco2)n1`, the Potency in test [1] was above 11.4 µM; in [3], 2 µM (active); in test [6] it was above 46 µM; in [7], above 9.22 µM. Besides, the activity change, negative = inhibition was -2.21% in test [2] and 15.4% in test [4]. In addition, the activity, negative = inhibition in [5] is -3.07%. For the same compound, the Potency entry in [8] and in test [9] was “inactive” throughout.
On to `CN(C)S(=O)(=O)c1nc(Cl)c2[nH]cnc2n1`, for which the Potency in test [1] is above 11.4 µM; in test [6], above 46 µM; in test [7], above 9.22 µM. Moreover, the activity change, negative = inhibition is 1.09% in test [2] and 17.4% in [4]. For the same compound, the Potency result in test [3], in [8] and in [9] was “inactive” in each case. The activity, negative = inhibition in [5] was -1.44%.
Turning to `Nc1c(OCC(=O)O)ccc2cc(S(=O)(=O)O)ccc12`, the Potency was above 11.4 µM in test [1], above 46 µM in test [6] and above 9.22 µM in test [7]. In addition, the values for the activity change, negative = inhibition in [2] and in test [4] were 3.51% and -3.75%, respectively. For the same compound, the Potency result in test [3], in [8] and in [9] was “inactive” in each case. In addition, the activity, negative = inhibition in [5] is -10.7%.
Turning to `CC(C)(CO[C@H]1C[C@H]2CC[C@@]1(C)C2(C)C)[N+](=O)[O-]`, the results for the Potency in test [1], in test [6] and in test [7] were above 11.4 µM, above 46 µM and above 9.22 µM, respectively. For the same compound, the figures for the activity change, negative = inhibition in test [2] and in test [4] were -1.64% and 7.34%, respectively. Further, the Potency result in test [3], in test [8] and in test [9] was “inactive” in each case. Besides, the activity, negative = inhibition in test [5] was -3.85%.
For `O=C(CCN1CCOCC1)Nc1ccc(F)cc1F`, the Potency is above 11.4 µM in [1], above 46 µM in [6] and above 9.22 µM in test [7]. For the same compound, the values for the activity change, negative = inhibition in [2] and in test [4] were -2.63% and 13.2%, respectively. Also, the Potency entry in test [3], in test [8] and in test [9] was “inactive” in each case. In test [5], the activity, negative = inhibition was 8.47%.
`O=C(O)[C@H](Cc1ccc(O)c([N+](=O)[O-])c1)N1C(=O)c2ccccc2C1=O`: the Potency was above 11.4 µM in test [1], above 46 µM in [6] and above 9.22 µM in test [7]. The values for the activity change, negative = inhibition in test [2], in test [3] and in [4] were 0.441%, -17.9% [at 2.29 µM] and 11.4%, respectively. Further, the activity, negative = inhibition in test [5] was 2.16%. Besides, the Potency result in [8] and in test [9] was “inactive” throughout.
With `ON(CCc1ccccn1)Cc1ccccc1`, the Potency in test [1] is above 11.4 µM; in test [3] it was 2.51 µM (active); in [6], above 46 µM; in test [7], above 9.22 µM. For the same compound, the activity change, negative = inhibition is -1.79% in [2] and 10.2% in test [4]. Further, in test [5], the activity, negative = inhibition is -0.0119%. Moreover, the Potency entry in test [8] and in test [9] was “inactive” each time.
In the case of `CO[C@@H](NC(N)=O)C(=O)O`, the Potency in [1] was above 11.4 µM; in test [6] it was above 46 µM; in test [7], above 9.22 µM. The activity change, negative = inhibition in [2] was -1%; in test [3], -6.4% [at 2.29 µM]; in [4] it was 1.38%. Moreover, the activity, negative = inhibition in test [5] was 8.15%. Moreover, the Potency result in [8] and in test [9] was “inactive” throughout.
With `OCCn1cnc2c(SCc3ccccc3)ncnc21`, the Potency in test [1] is above 11.4 µM; in test [3] it was 3.16 µM (active); in test [6] it was above 46 µM; in test [7], above 9.22 µM. Besides, the activity change, negative = inhibition was -4.68% in test [2] and 1.04% in [4]. The activity, negative = inhibition in [5] was -1.73%. For the same compound, the Potency result in test [8] and in test [9] was “inactive” each time.
